According to the supplement of paper PMC10127200:
Where a name gives a salt, the structure may show the parent alone.

Experiments:
Experiment in all cases: Euclidean distance of Cell Painting phenotypic profile (signed KS, 77 features) to DMSO centroid (dimensionless distance); 5 or 10 uM (library dependent); higher = stronger phenotypic change vs DMSO (phenoactivity)
Conditions in all cases: 48 h
786-O = tested on: 786-O
Procedure, shortened: (§1)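 Phenoactivity is computed as Euclidean distance to the median vehicle profile. The profiles, drawn from 77 Harmony features scored as signed Kolmogorov-Smirnov statistics versus same-plate vehicle wells, were corrected for plate position, correlation-weighted and replicate-averaged at the top dose. Stained cells were imaged confocally at 20X (9 fields/well) after 48 h with library compounds at 10 or 5 uM, 0.1% DMSO final, in five cancer lines and a healthy fibroblast line.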

A549 = tested on: A549
Procedure, shortened: as §1

DU145 = tested on: DU145
Procedure, shortened: as §1

FB = tested on: FB
Procedure, shortened: as §1

HEPG2 = tested on: HEPG2
Procedure, shortened: as §1

OVCAR4 = tested on: OVCAR4
Procedure, shortened: as §1

SMILES	Euclidean distance (786-O)	Euclidean distance (A549)	Euclidean distance (DU145)	Euclidean distance (FB)	Euclidean distance (HEPG2)	Euclidean distance (OVCAR4)
Cc1ccc(C(=O)C(C)CN2CCCCC2)cc1 (stereo unspecified) [Tolperisone HCl]	0.966	0.611	1.08	0.909	0.439	0.725
Cn1c(=O)c2[nH]c(Br)nc2n(C)c1=O [Pamabrom]	0.794	0.799	1.56	1.18	0.337	0.81
Cc1cccc(Nc2cc(Cl)nc(SCC(=O)O)n2)c1C	1.08	0.839	0.785	0.914	0.873	0.647
Nc1nc(NC2CC2)c2ncn([C@H]3C=C[C@@H](CO)C3)c2n1 [Abacavir]	1.46	0.752	1.02	1.21	0.494	1.25
O=C(O)C(O)C(O)C(=O)O (stereo unspecified) [Tartaric acid]	0.758	0.688	0.848	1.25	0.481	0.632
CCN(CC)CCOC(=O)c1ccc(N)cc1Cl [Chloroprocaine HCl]	0.962	0.947	0.943	0.861	0.503	1.07
N#C/C(=C\c1ccc(O)c(O)c1)C(=O)NCc1ccccc1 [AG-490 (Tyrphostin B42)]	1.55	1.52	1.17	1.34	0.804	0.729
CC[C@H]1OC(=O)C[C@@H](O)[C@H](C)[C@@H](O[C@@H]2O[C@H](C)[C@@H](O)[C@H](N(C)C)[C@H]2O)[C@@H](CCN2C[C@H](C)C[C@H](C)C2)C[C@@H](C)C(=O)/C=C/C(C)=C/[C@@H]1CO[C@@H]1O[C@H](C)[C@@H](O)[C@@H](OC)[C@H]1OC [Tilmicosin]	0.767	0.579	0.777	0.841	1.09	0.801
CC[C@H](C)C(=O)O[C@H]1C[C@H](O)C=C2C=C[C@H](C)[C@H](CC[C@@H](O)C[C@@H](O)CC(=O)O)[C@H]21 [Pravastatin sodium]	0.813	0.763	0.709	0.425	0.254	0.778
CCCCC(F)(F)[C@@]1(O)CC[C@H]2[C@@H](CC(=O)[C@@H]2CCCCCCC(=O)O)O1 [Lubiprostone]	1.06	1.09	1.21	1.29	0.966	1.1
NCC(=O)O [Glycine]	1.61	0.971	0.929	1	0.776	1.93
CC(=O)c1cc([N+](=O)[O-])c(Sc2ccc(F)cc2F)s1	0.453	0.953	0.697	0.781	2.06	1.97
CC[C@@H](CO)NCCN[C@@H](CC)CO [Ethambutol HCl]	1.4	1.22	0.738	0.916	1.17	0.884
CC1(C)CCC(C)(C)c2cc(NC(=O)c3ccc(C(=O)O)cc3)ccc21 [Tamibarotene]	1.13	1.55	1.77	3	0.884	1.24
Nc1nc(O)c2ncn(CCC(CO)CO)c2n1 [Penciclovir]	0.815	0.334	0.816	0.496	0.404	1.17
O=C(Oc1ccccc1C(=O)O)c1ccccc1O [Sasapyrine]	0.578	0.394	0.556	0.969	0.413	1.18
CCCCOc1ccc(C(=O)Nc2ccc(F)cc2F)cc1	1.45	1.45	1.14	1.28	0.872	1.5
CCCCCCCCCC(=O)N[C@H]1[C@H](Oc2c3cc4cc2Oc2ccc(cc2Cl)[C@@H](O[C@@H]2O[C@H](CO)[C@@H](O)[C@H](O)[C@H]2NC(C)=O)[C@@H]2NC(=O)[C@H](NC(=O)[C@@H]4NC(=O)[C@H]4NC(=O)[C@@H](Cc5ccc(c(Cl)c5)O3)NC(=O)[C@H](N)c3ccc(O)c(c3)Oc3cc(O)cc4c3)c3ccc(O)c(c3)-c3c(OC4O[C@H](CO)[C@@H](O)[C@H](O)[C@@H]4O)cc(O)cc3[C@@H](C(=O)O)NC2=O)O[C@H](CO)[C@@H](O)[C@@H]1O (stereo partly specified) [Teicoplanin]	1.09	1.18	0.773	0.777	1.39	1.07
NCCCCC(NC(=O)C1CCCN1C(=O)C1CSSCC(N)C(=O)NC(Cc2ccc(O)cc2)C(=O)NC(Cc2ccccc2)C(=O)NC(CCC(N)=O)C(=O)NC(CC(N)=O)C(=O)N1)C(=O)NCC(N)=O (stereo unspecified) [Lypressin Acetate]	1.39	0.851	1.08	1.11	0.477	1.48
O=C1c2cccc(O)c2C(=O)c2c(O)cc(CO)cc21 [Aloe-emodin]	1.1	1.14	1.2	1.05	1.08	1.41
CCOc1ccc2c(c1)C(C)=CC(C)(C)N2 [Ethoxyquin]	0.933	1.17	0.847	1.62	0.54	1.95
CS(=O)(=O)c1ccc([C@@H](O)[C@@H](CF)NC(=O)C(Cl)Cl)cc1 [Florfenicol]	1.1	0.738	0.807	1.12	0.739	0.76
CC(C)(C)Cn1c(N)nc2ccc(-c3[nH]c(C(C)(C)C)nc3-c3ccc(F)cc3)nc21	4.34	2.69	2.57	3.56	4.51	3.76

SMILES	Euclidean distance (786-O)	Euclidean distance (A549)	Euclidean distance (DU145)	Euclidean distance (FB)	Euclidean distance (HEPG2)	Euclidean distance (OVCAR4)
C[C@@]12C[C@@]3(O)O[C@@H](O1)[C@]1(COC(=O)c4ccccc4)[C@H]3C[C@@]12O[C@@H]1O[C@H](CO)[C@@H](O)[C@H](O)[C@H]1O [Paeoniflorin]	1.19	0.375	0.983	0.985	0.474	1.17
CC1(C)S[C@@H]2[C@H](NC(=O)[C@H](N)c3ccccc3)C(=O)N2[C@H]1C(=O)O [Ampicillin sodium]	1.18	0.444	1.06	0.59	0.55	1.15
COc1ccccc1OCC(O)CN1CCN(CC(=O)Nc2c(C)cccc2C)CC1 (stereo unspecified) [Ranolazine]	1.2	0.699	0.507	0.669	1.08	1.09
CC(=O)O[C@H]1CC[C@@]2(C)C(=CC[C@@H]3[C@@H]2CC[C@]2(C)C(c4cccnc4)=CC[C@@H]32)C1 [Abiraterone Acetate]	1.52	1.19	0.94	0.94	0.44	0.818
CNC(=O)[C@H](Cc1c[nH]c2ccccc12)NC(=O)[C@@H](CC(=O)NO)CC(C)C [Ilomastat (GM6001. Galardin)]	1.02	1.06	1.22	0.836	0.633	1.3
COc1ccc2cc3[n+](cc2c1OC)CCc1cc2c(cc1-3)OCO2 [Berberine HCl]	0.872	1.5	0.626	0.96	1.8	0.946
Nc1cccc2c1CN(C1CCC(=O)NC1=O)C2=O (stereo unspecified) [Lenalidomide (CC-5013)]	1.74	1.2	0.79	1.03	0.639	1.15
OC[C@@H](O)CN1CCN(c2ccccc2)CC1 [Levodropropizine]	1.23	1.05	0.896	1.17	0.732	1.12
CC(C)C[C@@H](C=O)NC(=O)[C@H](CC(C)C)NC(=O)[C@H](CC(C)C)NC(=O)OCc1ccccc1	3.8	3.23	3.14	3.41	3.64	4.07
O=C(O)Cc1ccccc1Nc1c(Cl)cccc1Cl [Diclofenac Epolamine]	0.939	0.571	1.14	0.969	0.65	1.22
Cc1ccc(-c2cc(C(F)(F)F)nn2-c2ccc(S(N)(=O)=O)cc2)cc1 [Celecoxib]	1.6	1.23	1.67	1.09	1.08	1.37
CO[C@@H]1[C@@H](O[C@@H]2O[C@H](C)[C@@H](O[C@H]3C[C@@](C)(O)[C@@H](OC(=O)CC(C)C)[C@H](C)O3)[C@H](N(C)C)[C@H]2O)[C@@H](CC=O)C[C@@H](C)[C@@H](O)/C=C/C=C/C[C@@H](C)OC(=O)C[C@H]1O [Kitasamycin]	0.871	1.1	1.49	0.973	0.78	0.761
COC(=O)N[C@H](C(=O)N[C@@H](Cc1ccccc1)[C@@H](O)CN(Cc1ccc(-c2ccccn2)cc1)NC(=O)[C@@H](NC(=O)OC)C(C)(C)C)C(C)(C)C [Atazanavir Sulfate]	1.01	0.58	0.637	0.614	0.837	1.55
COC1=C(OC)C(=O)C(CCCCCCCCCCO)=C(C)C1=O [Idebenone]	1.45	0.641	0.677	1.22	1.05	0.744
COC(=O)C1=CO[C@@H](O)[C@@H]2C(CO)=CC[C@H]12 [Genipin]	1.19	1.13	0.882	1.15	0.828	1.35
O=P(O)(O)C(O)(Cn1ccnc1)P(=O)(O)O [Zoledronic Acid]	0.951	1.23	0.9	1.37	2.13	1.11
C=C(c1ccc(C(=O)O)cc1)c1cc2c(cc1C)C(C)(C)CCC2(C)C [Bexarotene]	2.33	2	1.58	1.39	1.63	1.48
CCCCOc1nc(N)c2c(n1)N(Cc1cccc(CN3CCCC3)c1)CC(=O)N2	1.32	0.517	0.661	0.941	0.589	1
C#C[C@]1(O)CC[C@H]2[C@@H]3CCc4cc(OC5CCCC5)ccc4[C@H]3CC[C@@]21C [Quinestrol]	1.6	1.26	1.69	1.48	0.902	1.67
Cc1cccc(CC(=O)N2CCc3c2ccc(-c2cn(C)c4ncnc(N)c24)c3F)n1	1.25	2.13	1.84	1.96	1.24	1.35
CC(=O)NC[C@H]1CN(c2ccc(N3CCOCC3)c(F)c2)C(=O)O1 [Linezolid]	1.83	1.27	1.73	0.611	0.92	1.35
O=C(Nc1cccc(C(F)(F)F)c1)Nc1cc(S(=O)(=O)NC2CC2)ccc1-c1ccsc1	0.684	1.29	1.11	1.51	2.45	1.01
CCC(=O)NS(=O)(=O)c1ccc(-c2c(-c3ccccc3)noc2C)cc1 [Parecoxib]	0.575	0.57	0.471	1.11	0.593	0.719
